Measured values taken from PubChem BioAssay (Tox21).
Results filed as inconclusive are left out. Where a call stands in place of a potency, no number is given. Activity calls are given as the source filed them. Unless noted, calls come from the whole dose curve; as a rule, active = well fitted curve in the direction sought with a large enough effect in the repeat runs; inconclusive = weak or mixed curves; inactive = no such curve, though single readings can be large; an effect the other way counts as inactive or inconclusive.

Legend:
[1] = qHTS assay to identify small molecule antagonists of the glucocorticoid receptor (GR) signaling pathway - cell viability counter screen (AID 720693); note: nearly all actives have a fitted effect of over 55% in size
[2] = qHTS assay for identifying genotoxic compounds that show differential cytotoxicity against isogenic chicken DT40 cell lines with known DNA damage response pathways - Rad54/Ku70 mutant cell line (AID 743015); note: nearly all actives have a fitted effect of over 60% in size; note: potency is the fitted concentration of half-maximal effect
[3] = qHTS assay to identify small molecule antagonists of the androgen receptor (AR) signaling pathway - cell viability counter screen (AID 743033; note: nearly all actives have a fitted effect of over 45% in size; note: potency is the fitted concentration of half-maximal effect)
[4] = qHTS assay to identify small molecule antagonists of the androgen receptor (AR) signaling pathway using the MDA cell line - cell viability counter screen (AID 743041; note: nearly all actives have a fitted effect of over 45% in size; note: potency is the fitted concentration of half-maximal effect)
Outline: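 Viability read by CellTiter-Fluor fluorescence in the same wells as the antagonist screen, added after 15.5 h of a 16 h, 37C exposure. Human breast carcinoma MDA-kb2 AR-luc cells, compounds co-dosed with agonist R1881.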

[5] = target: Androgen receptor (Homo sapiens) (UniProt P10275); assay: qHTS assay to identify small molecule antagonists of the androgen receptor (AR) signaling pathway using the MDA cell line (AID 743042; note: nearly all actives have a fitted effect of over 55% in size; note: potency is the fitted concentration of half-maximal effect)
Outline: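 Antagonist mode: compounds plus R1881 agonist added to MDA-kb2 AR-luc cells, incubated 16 h at 37C. Luciferase reporter luminescence quantified, with multiplexed CellTiter-Fluor readout for cell viability.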

[6] = target: Androgen receptor (Homo sapiens) (UniProt P10275); assay: qHTS assay to identify small molecule agonists of the androgen receptor (AR) signaling pathway (AID 743036; active = well fitted activation curve with a large enough effect in the signal ratio in the repeat runs, with a control signal flat, not every such curve was filed as active; the % refers to the signal ratio; note: potency is the fitted concentration of half-maximal effect)
Outline: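 Quantitative HTS of the Tox21 10K library in HEK293 cells bearing a stably integrated UAS-controlled beta-lactamase reporter. Compound exposure lasted 16 h at 37C. Reporter activity was detected by FRET substrate fluorescence after 2 h at room temperature.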

[7] = target: Androgen receptor (Homo sapiens) (UniProt P10275); assay: qHTS assay to identify small molecule agonists of the androgen receptor (AR) signaling pathway using the MDA cell line (AID 743040; note: nearly all actives have a fitted effect of over 20% in size; note: potency is the fitted concentration of half-maximal effect)
Outline: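 Luciferase agonist assay: 16 h compound exposure at 37C without CO2 in MDA-kb2 AR-luc cells, whose MMTV promoter responds to both AR and GR. Luminescence measured after 30 min room-temperature incubation with ONE-Glo.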

[8] = qHTS assay for identifying genotoxic compounds that show differential cytotoxicity against isogenic chicken DT40 cell lines with known DNA damage response pathways - wild type cell line (AID 743012); note: nearly all actives have a fitted effect of over 60% in size; note: potency is the fitted concentration of half-maximal effect
Outline: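 Viability of DNA repair-proficient chicken DT40 cells was assessed by CellTiter-Glo luminescence following 40 h compound exposure at 37 C/5% CO2.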

[9] = qHTS assay for identifying genotoxic compounds that show differential cytotoxicity against isogenic chicken DT40 cell lines with known DNA damage response pathways - Rev3 mutant cell line (AID 743014); note: nearly all actives have a fitted effect of over 55% in size; note: potency is the fitted concentration of half-maximal effect
[10] = target: Androgen receptor (Homo sapiens) (UniProt P10275); assay: qHTS assay to identify small molecule antagonists of the androgen receptor (AR) signaling pathway (AID 743035; active = well fitted inhibition curve with a large enough effect in the signal ratio in the repeat runs, not every such curve was filed as active; the % refers to the signal ratio)
Outline: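 Reporter HEK293 cells were exposed to compounds and R1881 overnight (16 h, 37C); beta-lactamase activity was then quantified by FRET fluorescence.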

Sequence of Androgen receptor (Homo sapiens) (P10275 whole entry, looked up): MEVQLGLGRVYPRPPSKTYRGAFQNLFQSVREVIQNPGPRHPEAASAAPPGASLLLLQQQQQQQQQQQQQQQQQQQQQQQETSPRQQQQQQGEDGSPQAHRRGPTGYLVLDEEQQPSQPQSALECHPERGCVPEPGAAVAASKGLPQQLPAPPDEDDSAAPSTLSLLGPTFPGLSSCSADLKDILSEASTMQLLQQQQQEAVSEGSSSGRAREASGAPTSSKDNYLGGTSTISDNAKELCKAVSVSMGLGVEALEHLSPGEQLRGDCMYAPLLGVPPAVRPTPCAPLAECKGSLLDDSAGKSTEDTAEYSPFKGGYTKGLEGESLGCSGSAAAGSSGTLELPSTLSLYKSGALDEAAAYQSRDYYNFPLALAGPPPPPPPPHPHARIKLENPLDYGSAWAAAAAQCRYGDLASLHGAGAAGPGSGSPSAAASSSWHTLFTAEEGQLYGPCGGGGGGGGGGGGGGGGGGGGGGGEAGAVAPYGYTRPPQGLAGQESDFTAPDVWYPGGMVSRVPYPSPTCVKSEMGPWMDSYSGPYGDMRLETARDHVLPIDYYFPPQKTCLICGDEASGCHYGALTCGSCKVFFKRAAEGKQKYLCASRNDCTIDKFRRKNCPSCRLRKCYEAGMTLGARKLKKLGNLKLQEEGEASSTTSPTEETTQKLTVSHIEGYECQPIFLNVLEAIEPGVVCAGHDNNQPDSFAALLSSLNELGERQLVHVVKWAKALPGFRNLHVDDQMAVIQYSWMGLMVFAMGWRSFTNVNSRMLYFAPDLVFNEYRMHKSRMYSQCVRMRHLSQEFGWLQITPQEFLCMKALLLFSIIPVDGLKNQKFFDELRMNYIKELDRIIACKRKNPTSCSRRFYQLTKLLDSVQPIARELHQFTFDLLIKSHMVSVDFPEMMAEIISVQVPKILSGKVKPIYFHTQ

Structure (SMILES): COc1ccc(-c2noc(CC(=O)O)c2-c2ccc(OC)cc2)cc1
- Potency [1]: inactive
- Potency [2]: inactive
- Potency [3]: inactive
- Potency [4]: inactive
- Potency [5]: inactive

Structure (SMILES): CCC(=O)Oc1ccc2c(c1)CC[C@@H]1[C@@H]2CC[C@]2(C)[C@@H](OC(=O)CC)CC[C@@H]12
- Potency [1]: inactive
- Potency [6]: 2.39 µM (active)
- Potency [7]: 1.19 µM (active)
- Potency [4]: inactive

Structure (SMILES): COc1ccc2c(c1)OC(C)(C)C(c1ccccc1)C2c1ccc(OCCN2CCCC2)cc1 (stereo unspecified)
- Potency [8]: 3.76 µM (active)
- Potency [9]: 5.31 µM (active)
- Potency [2]: 5.96 µM (active)

Structure (SMILES): O=C(OCc1ccccc1)c1cccnc1
- Potency [1]: inactive
- Potency [2]: 6.68 µM (active)
- Potency [4]: inactive

Structure (SMILES): CC(C)(CO)[C@@H](O)C(=O)NCCCC(=O)O
- Potency [1]: inactive
- Potency [2]: inactive
- Potency [3]: inactive
- Potency [10]: inactive
- Potency [6]: inactive
- Potency [7]: inactive
- Potency [4]: inactive
- Potency [5]: inactive

Structure (SMILES): C[N+]1(C)[C@@H]2CC(OC(=O)C(O)(c3cccs3)c3cccs3)C[C@H]1[C@@H]1O[C@@H]12 (stereo partly specified)
- Potency [1]: inactive
- Potency [2]: inactive
- Potency [4]: inactive

Structure (SMILES): CCOC(=O)c1cc(-c2ccccc2)nc2ccc(C)cc12
- Potency [1]: inactive
- Potency [3]: inactive
- Potency [10]: inactive
- Potency [7]: inactive
- Potency [4]: inactive
- Potency [5]: inactive

Structure (SMILES): Cc1cc(/C=C/c2ccc3cc(N(C)C)ccc3[n+]2C)c(C)n1-c1ccccc1
- Potency [1]: inactive
- Potency [3]: 4.56 µM (active)
- Potency [4]: 2.66 µM (active)

Structure (SMILES): CC(C)[C@@H](C)/C=C/[C@@H](C)[C@H]1CC[C@H]2/C(=C/C=C3\C[C@@H](O)CC[C@@H]3C)CCC[C@]12C
- Potency [1]: inactive
- Potency [3]: inactive
- Potency [4]: inactive

Structure (SMILES): CC(Oc1ccccc1)C(=O)N[C@@H]1C(=O)N2[C@@H]1SC(C)(C)[C@@H]2C(=O)O (stereo partly specified)
- Potency [1]: inactive
- Potency [2]: inactive
- Potency [4]: inactive

Structure (SMILES): CCC[C@@H]1C[C@@H](C(=O)N[C@@H]([C@H]2O[C@H](SC)[C@H](O)[C@@H](O)[C@H]2O)[C@H](C)Cl)N(C)C1
- Potency [1]: inactive
- Potency [3]: inactive
- Potency [4]: inactive

Structure (SMILES): O=C(Nc1ccc(O)cc1)c1ccccc1O
- Potency [1]: inactive
- Potency [2]: inactive
- Potency [7]: inactive
- Potency [4]: inactive
- Potency [5]: inactive

Structure (SMILES): COc1cc2c(cc1OC)CC(=O)N(CCCN(C)C[C@H]1Cc3cc(OC)c(OC)cc31)CC2
- Potency [1]: inactive
- Potency [2]: 9.44 µM (active)
- Potency [3]: inactive
- Potency [4]: inactive

Structure (SMILES): CC[C@@H](C(=O)O)[C@@H]1O[C@@H]([C@@H](C)[C@H](O)[C@H](C)C(=O)[C@H](CC)[C@H]2O[C@]3(C=C[C@@H](O)[C@]4(CC[C@@](C)([C@H]5CC[C@](O)(CC)[C@H](C)O5)O4)O3)[C@H](C)C[C@@H]2C)[C@@H](C)C[C@@H]1C
- Potency [8]: 0.237 µM (active)
- Potency [9]: 0.168 µM (active)
- Potency [2]: 0.237 µM (active)

Structure (SMILES): COC(=O)[C@H]1[C@H]2C[C@@H]3c4[nH]c5cc(OC)ccc5c4CCN3C[C@H]2C[C@@H](OC(=O)/C=C/c2cc(OC)c(OC)c(OC)c2)[C@@H]1OC
- Potency [1]: inactive
- Potency [3]: inactive
- Potency [7]: inactive
- Potency [4]: inactive
- Potency [5]: inactive

Structure (SMILES): CC(=O)OCC(=O)[C@@]1(O)[C@H](C)C[C@H]2[C@@H]3C[C@H](F)C4=CC(=O)C=C[C@]4(C)[C@H]3[C@@H](O)C[C@@]21C
- Potency [1]: inactive
- Potency [3]: inactive
- Potency [6]: 1.34 µM (active)
- Potency [7]: 0.0298 µM (active)
- Potency [4]: inactive
- Potency [5]: inactive

Structure (SMILES): O=S(=O)(O)c1cc(O)c2c(N=Nc3ccc(Nc4ccccc4)c4c(S(=O)(=O)O)cccc34)cc(S(=O)(=O)O)cc2c1
- Potency [1]: inactive
- Potency [2]: 13.3 µM (active)
- Potency [3]: inactive
- Potency [10]: inactive
- Potency [6]: inactive
- Potency [7]: inactive
- Potency [5]: 16.8 µM (active)

Structure (SMILES): C=C1CC2C3CCC4=CC(=O)C=C[C@]4(C)[C@@]3(F)[C@@H](O)C[C@]2(C)[C@@]1(O)C(=O)COC(C)=O (stereo partly specified)
- Potency [1]: inactive
- Potency [2]: inactive
- Potency [3]: inactive
- Potency [4]: inactive

Structure (SMILES): COc1cc(C)c(/C=C/C(C)=C/C=C/C(C)=C/C(=O)O)c(C)c1C
- Potency [1]: inactive
- Potency [7]: inactive
- Potency [4]: inactive
- Potency [5]: inactive

Structure (SMILES): CCN(CC)CCOC(=O)c1cccnc1
- Potency [1]: inactive
- Potency [2]: inactive
- Potency [3]: inactive
- Potency [4]: inactive

Structure (SMILES): CNC(=O)[C@H](Cc1c[nH]c2ccccc12)NC(=O)[C@@H](CC(=O)NO)CC(C)C
- Potency [1]: inactive
- Potency [2]: 33.5 µM (active)
- Potency [3]: inactive
- Potency [4]: inactive

Structure (SMILES): COCC(=O)Nc1cc(Sc2ccccc2)ccc1N=C(NC(=O)OC)NC(=O)OC
- Potency [1]: inactive
- Potency [3]: inactive
- Potency [4]: inactive

Structure (SMILES): CO[C@H]1C=CO[C@@]2(C)Oc3c(C)c(O)c4c(O)c(c(/C=N/N5CCN(C6CCCC6)CC5)c(O)c4c3C2=O)NC(=O)/C(C)=C\C=C[C@H](C)[C@H](O)[C@@H](C)[C@@H](O)[C@@H](C)[C@H](OC(C)=O)[C@@H]1C
- Potency [8]: 3.35 µM (active)
- Potency [9]: 8.41 µM (active)
- Potency [2]: 4.22 µM (active)
- Potency [3]: inactive
- Potency [4]: 23.7 µM (active)

Structure (SMILES): CCCCCCCCCCCCCCCCSCC(COC)COP(=O)([O-])OCC[N+](C)(C)C (stereo unspecified)
- Potency [9]: inactive
- Potency [2]: inactive
- Potency [3]: inactive
- Potency [7]: inactive
- Potency [4]: inactive
- Potency [5]: inactive

Structure (SMILES): CCCCCCCCCCCCCCCC(=O)OC[C@@H](COP(=O)([O-])OCC[N+](C)(C)C)OC(=O)CCCCCCCCCCCCCCC
- Potency [8]: inactive
- Potency [2]: inactive
- Potency [3]: inactive
- Potency [10]: inactive
- Potency [6]: inactive
- Potency [7]: inactive
- Potency [5]: inactive

Structure (SMILES): CC(C)N=c1cc2n(-c3ccc(Cl)cc3)c3ccccc3nc-2cc1Nc1ccc(Cl)cc1
- Potency [2]: 12.7 µM (active)
- Potency [3]: inactive

Structure (SMILES): CCCCCCCCCCCCCCCC(=O)O[C@@H]1CC(C)=C(/C=C/C(C)=C/C=C/C(C)=C/C=C/C=C(C)/C=C/C=C(C)/C=C/C2=C(C)C[C@@H](OC(=O)CCCCCCCCCCCCCCC)CC2(C)C)C(C)(C)C1
- Potency [8]: inactive
- Potency [9]: inactive
- Potency [2]: inactive
- Potency [3]: inactive
- Potency [4]: inactive

Structure (SMILES): CC(C)Cc1ccc([C@@H](C)C(=O)NS(C)(=O)=O)cc1
- Potency [3]: inactive
- Potency [4]: inactive

Structure (SMILES): C=C1C(=C/C=C2\CCC[C@]3(C)[C@@H]([C@H](C)/C=C/[C@H](C)C(C)C)CC[C@@H]23)C[C@@H](O)C[C@@H]1O
- Potency [8]: 13.3 µM (active)
- Potency [9]: 21.1 µM (active)
- Potency [2]: 16.8 µM (active)
- Potency [6]: inactive
- Potency [7]: inactive
- Potency [4]: inactive

Structure (SMILES): NC(=O)C[C@@H](N)C(=O)O
- Potency [8]: inactive
- Potency [9]: inactive
- Potency [2]: inactive
- Potency [3]: inactive
- Potency [4]: inactive

Structure (SMILES): CC(C)[C@@H](N)C(=O)O
- Potency [8]: inactive
- Potency [2]: inactive
- Potency [3]: inactive
- Potency [4]: inactive

Structure (SMILES): C=C1C(=C/C=C2\CCC[C@]3(C)[C@@H]([C@H](C)CCCC(C)(C)O)CC[C@@H]23)C[C@@H](O)C[C@@H]1O
- Potency [8]: 5.96 µM (active)
- Potency [9]: 11.9 µM (active)
- Potency [2]: 10.6 µM (active)
- Potency [3]: inactive

Structure (SMILES): CCN(CC)CCOc1ccc(-c2nc3cc(Cl)ccc3s2)cc1
- Potency [8]: 0.944 µM (active)
- Potency [9]: 1.06 µM (active)
- Potency [2]: 1.06 µM (active)
- Potency [3]: 23.9 µM (active)

Structure (SMILES): CC[C@@]1(O)C(=O)OCc2c1cc1n(c2=O)Cc2cc3c([N+](=O)[O-])cccc3nc2-1
- Potency [8]: 0.119 µM (active)
- Potency [9]: 0.0944 µM (active)
- Potency [2]: 0.0841 µM (active)
- Potency [3]: inactive

Structure (SMILES): C=CCNC1=C2C[C@@H](C)C[C@H](OC)[C@H](O)[C@@H](C)/C=C(\C)[C@H](OC(N)=O)[C@@H](OC)/C=C\C=C(/C)C(=O)NC(=CC1=O)C2=O
- Potency [8]: 0.335 µM (active)
- Potency [9]: 0.473 µM (active)
- Potency [2]: 0.376 µM (active)

Structure (SMILES): CO[C@H]1C[C@@H]2CC[C@@H](C)[C@@](O)(O2)C(=O)C(=O)N2CCCC[C@H]2C(=O)O[C@H]([C@H](C)C[C@@H]2CC[C@@H](OC(=O)C(C)(CO)CO)[C@H](OC)C2)CC(=O)[C@H](C)/C=C(\C)[C@@H](O)[C@@H](OC)C(=O)[C@H](C)C[C@H](C)/C=C/C=C/C=C/1C
- Potency [8]: inactive
- Potency [9]: inactive
- Potency [2]: inactive
- Potency [3]: inactive
- Potency [4]: inactive

Structure (SMILES): CCOc1ccc(N=Nc2ccc(N)cc2N)cc1
- Potency [8]: 23.7 µM (active)
- Potency [2]: 21.1 µM (active)
- Potency [3]: inactive
- Potency [7]: 0.473 µM (active)
- Potency [4]: 15 µM (active)
- Potency [5]: inactive

Structure (SMILES): Cc1nnc(C(C)C)n1C1C[C@H]2CC[C@@H](C1)N2CC[C@H](NC(=O)C1CCC(F)(F)CC1)c1ccccc1 (stereo partly specified)
- Potency [8]: inactive
- Potency [9]: inactive
- Potency [2]: inactive
- Potency [3]: inactive
- Potency [4]: inactive
